Data taken from PubChem BioAssay (EPA / NIEHS).
Records with an inconclusive call do not appear. The source made the active and inactive calls. Rule for the calls, unless noted: active = hit-call score of the fitted dose curve at least 0.9, where 1 is the maximum; inactive = score below 0.9.

Assays:
[1] = ATG_TCF_b_cat_CIS: Attagene CIS-FACTORIAL HepG2 Assay for human T-Cell-Factor with beta-catenin (TCF/b-cat) (AID 2282965); conditions: HepG2 TCF/beta-catenin cis-reporter transcription, actives raise or lower the signal
Procedure, shortened: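 HepG2, transient MRTU transfection, cis-element-driven reporters (endogenous TFs). 24 h compound exposure. Readout: reporter mRNA by RT-PCR + 6-FAM primer extension, HpaI digest, capillary electrophoresis. Gain/loss fit vs DMSO baseline.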

[2] = ATG_TAL_CIS: Attagene CIS-FACTORIAL HepG2 Assay for human TAL Basal Promoter (AID 2282966); conditions: HepG2 Attagene cis-factorial TAL promoter reporter; actives raise or lower the signal;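 note: background control endpoint measuring basal TAL promoter reporter mRNA not a specific factor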
Procedure, shortened: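 Endogenous transcription-factor activity is sensed in HepG2 cells through transfected cis-promoter reporter constructs. After 24 h dosing, reporter transcripts are quantified by RT-PCR and capillary electrophoresis. Gain or loss of signal is fitted relative to DMSO.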

[3] = ATG_TGFb_CIS: Attagene CIS-FACTORIAL HepG2 Assay for human Transforming Growth Factor (TGF) (AID 2282967); conditions: HepG2 Attagene CIS TGFb reporter, mRNA transcription; actives raise or lower the signal
Procedure, shortened: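 Endogenous TGFB1-linked transcription factor activity read as reporter mRNA via RT-PCR and capillary electrophoresis, 24 h after dosing transiently transfected HepG2 cells. Gain or loss of signal fitted relative to DMSO.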

[4] = ATG_VDRE_CIS: Attagene CIS-FACTORIAL HepG2 Assay for human Vitamin D Receptor Element (VDRE) (AID 2282968); conditions: HepG2 VDRE cis-reporter transcription, actives raise or lower the signal
Procedure, shortened: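 Compounds were applied for 24 h to HepG2 cells transfected with promoter-regulated reporter units. Total RNA was reverse-transcribed, and reporter amplicons were fluorescently labelled and sized by capillary electrophoresis.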

[5] = biological target: Estrogen receptor (Homo sapiens) (UniProt P03372); assay: ATG_ERa_TRANS: Attagene TRANS-FACTORIAL HepG2 Assay for human Estrogen Receptor alpha (ERa) (AID 2282970; active = hit-call score of the fitted dose curve at least 0.9, where 1 is the maximum); conditions: HepG2 Attagene TRANS ERa GAL4 reporter, mRNA
Estrogen receptor (Homo sapiens), sequence (P03372 whole entry, looked up, the tested form may be a part): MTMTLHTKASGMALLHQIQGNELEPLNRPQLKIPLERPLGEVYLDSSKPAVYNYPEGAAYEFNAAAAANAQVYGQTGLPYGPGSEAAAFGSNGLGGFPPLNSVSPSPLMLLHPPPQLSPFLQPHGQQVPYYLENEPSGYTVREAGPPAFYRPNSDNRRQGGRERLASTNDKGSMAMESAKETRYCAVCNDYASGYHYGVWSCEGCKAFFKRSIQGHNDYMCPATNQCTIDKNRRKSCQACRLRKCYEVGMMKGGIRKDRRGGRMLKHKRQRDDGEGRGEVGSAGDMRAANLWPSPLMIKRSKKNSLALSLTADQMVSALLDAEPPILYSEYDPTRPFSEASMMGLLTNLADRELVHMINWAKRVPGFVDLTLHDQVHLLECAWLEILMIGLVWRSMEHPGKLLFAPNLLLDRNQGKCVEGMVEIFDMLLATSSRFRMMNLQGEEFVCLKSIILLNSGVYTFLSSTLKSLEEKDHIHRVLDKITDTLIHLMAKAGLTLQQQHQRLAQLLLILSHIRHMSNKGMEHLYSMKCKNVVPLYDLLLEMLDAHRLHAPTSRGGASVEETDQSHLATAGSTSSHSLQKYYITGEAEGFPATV
Procedure, shortened: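 Transfected HepG2 cells carrying GAL4-UAS-driven reporter units were dosed for 24 hours. Total RNA was reverse-transcribed, reporter sequences PCR-amplified, FAM-labelled, HpaI-digested and resolved by capillary electrophoresis. Increases over DMSO control defined activity.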

[6] = biological target: X-box-binding protein 1 (Homo sapiens) (UniProt P17861); assay: ATG_Xbp1_CIS: Attagene CIS-FACTORIAL HepG2 Assay for human X-box Binding Protein 1 (XBP1) (AID 2282972); conditions: HepG2 XBP1 cis-element reporter, Attagene multiplex; actives raise or lower the signal
X-box-binding protein 1 (Homo sapiens), sequence (P17861 whole entry, looked up): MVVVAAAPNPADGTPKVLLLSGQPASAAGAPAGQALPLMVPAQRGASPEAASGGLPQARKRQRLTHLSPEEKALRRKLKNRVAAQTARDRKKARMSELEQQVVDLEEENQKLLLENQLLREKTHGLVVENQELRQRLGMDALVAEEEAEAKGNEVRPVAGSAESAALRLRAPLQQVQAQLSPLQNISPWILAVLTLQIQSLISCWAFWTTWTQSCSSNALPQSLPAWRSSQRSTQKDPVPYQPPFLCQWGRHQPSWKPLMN
Procedure, shortened: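 Multiplexed cis-reporter readout in transfected HepG2 liver cells. Exposure lasted 24 hours. Activity in either direction was fitted against DMSO as negative control and baseline.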

[7] = ATG_M_19_TRANS: Attagene TRANS-FACTORIAL HepG2 Assay for M19 Transcription Factor (Internal Marker) (AID 2282974; active = hit-call score of the fitted dose curve at least 0.9, where 1 is the maximum); conditions: HepG2 Attagene TRANS-FACTORIAL M19 internal marker reporter
Procedure, shortened: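 Using RT-PCR and capillary electrophoresis, reporter mRNA from transiently transfected human HepG2 cells was quantified following 24 h exposure; activity was fitted in the positive direction against DMSO.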

[8] = ATG_GAL4_TRANS: Attagene TRANS-FACTORIAL HepG2 Assay for GAL4 (Internal Marker) (AID 2282976; active = hit-call score of the fitted dose curve at least 0.9, where 1 is the maximum); conditions: HepG2 Attagene TRANS GAL4 internal marker reporter
Procedure, shortened: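 Fluorescence from capillary electrophoresis of labelled RT-PCR products quantifies reporter mRNA induction after 24 h dosing of HepG2 cells carrying transfected GAL4-UAS reporter transcription units. Vehicle DMSO serves as baseline.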

[9] = biological target: Steroid hormone receptor ERR1 (Homo sapiens) (UniProt P11474); assay: ATG_ERRa_TRANS: Attagene TRANS-FACTORIAL HepG2 Assay for human Estrogen-Related Receptor alpha (ERRa) (AID 2282971; active = hit-call score of the fitted dose curve at least 0.9, where 1 is the maximum); conditions: HepG2 Attagene TRANS reporter, ERRa transactivation
Steroid hormone receptor ERR1 (Homo sapiens), sequence (P11474 whole entry, looked up, the tested form may be a part): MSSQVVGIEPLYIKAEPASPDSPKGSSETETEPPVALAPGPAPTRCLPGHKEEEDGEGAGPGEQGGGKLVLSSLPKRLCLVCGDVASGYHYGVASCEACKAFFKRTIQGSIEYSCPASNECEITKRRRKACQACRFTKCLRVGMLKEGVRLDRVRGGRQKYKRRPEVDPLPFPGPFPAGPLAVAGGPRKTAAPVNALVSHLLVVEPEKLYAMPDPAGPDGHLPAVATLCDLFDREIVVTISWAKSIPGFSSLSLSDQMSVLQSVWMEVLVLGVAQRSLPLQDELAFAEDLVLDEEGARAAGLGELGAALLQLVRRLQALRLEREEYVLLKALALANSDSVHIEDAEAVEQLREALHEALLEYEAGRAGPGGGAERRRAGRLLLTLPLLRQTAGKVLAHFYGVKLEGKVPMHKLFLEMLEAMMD
Procedure, shortened: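 HepG2 cells were transiently transfected with multiple GAL4-UAS reporter units, then dosed with compound for 24 h. Total RNA was reverse-transcribed, reporter cDNA PCR-amplified and fluorescently labelled, and fragments resolved by capillary electrophoresis; induction was compared with DMSO.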

Measured: AC50

C1=COCCC1
inactive: [1] | [2] | [3] | [4] | [5] | [6] | [7]

C[C@H](CCC(=O)O)[C@H]1CC[C@H]2[C@@H]3CC[C@@H]4C[C@H](O)CC[C@]4(C)[C@H]3CC[C@]12C
active: [1] 35.1 µM | [3] 43 µM | [4] 17.7 µM | [5] 26.3 µM
inactive: [2] | [6]

COc1ccccc1O
inactive: [1] | [2] | [3] | [4] | [5] | [6] | [7] | [8]

CN(C)C(=O)Nc1ccccc1
inactive: [1] | [2] | [3] | [4] | [5] | [6] | [7]

CC(C)(C)c1cccc(O)c1
active: [4] 28.1 µM | [5] 14.7 µM
inactive: [1] | [2] | [3] | [6]

CC(C)(O)CCc1ccccc1
inactive: [1] | [2] | [3] | [4] | [5] | [6]

CCCC1CCC(=O)CC1
inactive: [1] | [2] | [3] | [4] | [5] | [6] | [7]

CCCCOCCOCCO
inactive: [1] | [2] | [3] | [4] | [5] | [6] | [7] | [8]

CC(=O)CCc1ccc(O)cc1
inactive: [1] | [2] | [3] | [4] | [5] | [6] | [7] | [8]

CC(O)COCC(C)O (stereo not given)
inactive: [1] | [2] | [3] | [4] | [5] | [6] | [7] | [8]

c1ccc(Cc2ccccc2)cc1
inactive: [1] | [2] | [3] | [4] | [5] | [6] | [7] | [8]

O=C(O)c1ccco1
inactive: [1] | [2] | [3] | [4] | [5] | [6] | [7]

c1ccc(Sc2ccccc2)cc1
inactive: [1] | [2] | [3] | [4] | [6] | [7] | [8]
active: [5] 38.3 µM

CCC(C)(C)C1CCC(OC)CC1 (stereo not given)
inactive: [1] | [2] | [3] | [4] | [6] | [7]
active: [5] 58.7 µM

CCCC1CCOC(C)S1 (stereo not given)
inactive: [1] | [2] | [3] | [4] | [5] | [6] | [7] | [8]

CC(=O)c1ccc(O)cc1
inactive: [1] | [2] | [3] | [4] | [5] | [6] | [8]

CCCCCCCCCC(=O)OCC
inactive: [1] | [2] | [3] | [5] | [6] | [8]
active: [4] 44.1 µM

O=C(O)CS
inactive: [1] | [2] | [3] | [4] | [9] | [6] | [7]

[Cl][Dy]([Cl])[Cl]
inactive: [1] | [2] | [3] | [4] | [5] | [7] | [8]

C=CC(O)CCCCC (stereo not given)
inactive: [2] | [3] | [9] | [7]
active: [1] 27 µM | [4] 48.4 µM | [6] 48.1 µM

CCc1cccc(O)c1
active: [4] 49.3 µM
inactive: [1] | [2] | [3] | [5] | [8]

CC(C)=CC(=O)O
inactive: [1] | [2] | [3] | [4] | [8]
active: [5] 49.1 µM

CCCCCCCCSCc1cc(C)c(O)c(CSCCCCCCCC)c1
inactive: [1] | [2] | [3] | [4] | [5] | [6] | [8]

COc1ccc2[nH]cc(CCNC(C)=O)c2c1
inactive: [1] | [2] | [3] | [4] | [5] | [8]

CC(C)CCOC(=O)CC(C)C
inactive: [1] | [2] | [3] | [4] | [5] | [6] | [7] | [8]

CCn1cc(C(=O)O)c(=O)c2ccc(C)nc21
inactive: [1] | [2] | [3] | [4] | [9] | [6] | [8]

O=C(OCc1ccccc1)c1ccccc1O
inactive: [1] | [2] | [3] | [4] | [7]
active: [5] 43 µM

Cc1cc(N)n(-c2ccccc2)n1
inactive: [1] | [2] | [3] | [4] | [9] | [6]

Cc1cccc(C)c1
inactive: [1] | [2] | [3] | [4] | [6]

CC12CCC(C1)C(C)(C)C2O (stereo not given)
inactive: [1] | [2] | [3] | [4] | [5] | [8]

CC(C)(C)C1CCC(O)CC1 (stereo not given)
active: [5] 29.2 µM
inactive: [1] | [2] | [3] | [4] | [7]

CCCCCCOC(C)=O
inactive: [1] | [2] | [3] | [4] | [5] | [6] | [8]
